Experimental data published in PubChem BioAssay (NCATS).
Values joined by “and” are separate entries in the source; they are usually repeats but may differ in a detail not shown here. Equal entries are not always repeated. Inconclusive results are not listed. Active and inactive are the calls of the source. The call rests on the fitted dose curve; in most records, active means well fitted inhibition curve with a large enough effect; inconclusive means small, poorly fitted or top-dose-only effect; inactive means no such curve, though single readings can be large or run the other way.

assay: Primary qHTS for inhibitors of nuclear receptor binding SET domain protein 2 (NSD2) in an RCH-ACV wild type WT cells (2C) (AID 1645877); settings: RCH-ACV (leukaemia line) NSD2 WT (2C) viability, CellTiter-Glo, 72 h; series mostly up to 44.9 µM; further: nearly all actives have a fitted effect of over 70% in size
Potency means the concentration at half of the fitted maximal effect.

| Structure (SMILES) | Potency |
| --- | --- |
| CC(O)(CC(=O)O)CC(=O)OCc1ccc(O[C@@H]2O[C@H](CO)[C@@H](O)[C@H](O)[C@H]2O)cc1 (stereo partly specified) | inactive |
| C[C@]12C[C@@H](O)[C@@H]3C[C@@]1(O[C@@H]1O[C@H](CO)[C@@H](O)[C@H](O)[C@H]1O)[C@]3(COC(=O)c1ccccc1)C(=O)O2 | inactive |
| Cc1cc(N(C)C)ccc1-c1nc2ccc(-c3nc4ccc(N5CCN(C)CC5)cc4[nH]3)cc2[nH]1 | 258 nM (active) |
| COc1c2c(cc3c1-c1c(cc4c(c1OC)OCO4)CC(C)C(C)C3)OCO2 (stereo unspecified) | inactive |
| COc1cc2c(NC3CCN(CC4CCCCC4)CC3)nc(N3CCCN(C(C)C)CC3)nc2cc1OCCCN1CCCCC1 | 2.3 µM (active) and 3.32 µM (active) |
| COc1cc(NC(=O)Nc2cccc(CNC(=O)O[C@H]3CCOC3)c2)ccc1-c1cnco1 | 728 nM (active) |
| O=C(c1ccccc1)c1ccc2nc(NC(=O)c3csc(C4CCN(c5ncnc6ccsc56)CC4)n3)[nH]c2c1 | 4590 nM (active) |
| CCCCc1nc2cc(/C=C/C(=O)NO)ccc2n1CCN(CC)CC | 230 nM (active) and 525 nM (active) |
| CC1=CC(=O)C2(OC3OC(C)C(O)C(OC(=O)/C=C/c4ccccc4)C3O)C=COC(OC3OC(CO)C(O)C(O)C3O)C12 (stereo unspecified) | inactive |
| CN1CCN(C2CCC(n3cc(-c4ccc(Oc5ccccc5)cc4)c4c(N)ncnc43)CC2)CC1 (stereo unspecified) | 72.8 nM (active) and 74.2 nM (active) |
| Cc1cc(O)c(-c2ccc([C@@H](C)CN(C)C)cc2)c2c1[nH]c(=O)c1sccc12 | 74.2 nM (active) |
